Shown are actives, neighbours in structure and some others; about 2.7% of the full set was active somewhere.
LDHA inh: blocks human lactate dehydrogenase A; hit rate 0.15% among 480,000; activity change, % (values are at about 110 or 230 µM); purified LDHA, NADH/diaphorase-resazurin fluorescence; hits give low values; P00338; in the data active means activity change below about -30%; inconclusive means mostly about -25% to -30%;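 further: plate controls were DMSO wells for no effect and wells without enzyme for full effect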
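LDH5 2 nM; NADH 0.06 mM, pyruvate 0.2 mM; 200 mM Tris pH 7.4, EDTA, Tween-20; 5 min RT. Detection: diaphorase 0.133 mg/mL + resazurin 37 µM, fluorescence ex540/em590 at 0 and 20 min; normalized to enzyme-free and DMSO wells.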
A549 tox-1: counter-screen for Nrf2 inhibitors: cytotoxicity in A549 cells; A549 ARE-Fluc cells, CellTiter-Fluor viability, 18-24 h; Potency, µM (doses to about 46 µM), inactives show at the highest dose activity change, negative = cytotoxicity, usual class: inhibitors; hit rate 0.16% among 390,000; AID 504648; further: potency means the concentration at half of the fitted maximal effect; on the % scale 0 is the no-effect control and ±100 the full control effect
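A549 ARE_Fluc cells in 5% FBS OPTI-MEM were exposed to compounds in concentration-response for 18-24 h at 37 deg C. Viability was read by CellTiter-Fluor fluorescence (Ex 405/Em 525) after 30 min, before the luciferase read.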
12-LOX inh: blocks human arachidonate 12S-lipoxygenase; Potency, µM (titrated, usually from 108 µM), for inactives: at the top dose activity change, negative = inhibition, most hits filed as inhibitors; P18054; hit rate 1.1% among 580,000; purified 12hLO, xylenol orange hydroperoxide absorbance; further: potency means the concentration at half of the fitted maximal effect; on the % scale 0 is the no-effect control and ±100 the full control effect
Target sequence (P18054 whole entry, looked up): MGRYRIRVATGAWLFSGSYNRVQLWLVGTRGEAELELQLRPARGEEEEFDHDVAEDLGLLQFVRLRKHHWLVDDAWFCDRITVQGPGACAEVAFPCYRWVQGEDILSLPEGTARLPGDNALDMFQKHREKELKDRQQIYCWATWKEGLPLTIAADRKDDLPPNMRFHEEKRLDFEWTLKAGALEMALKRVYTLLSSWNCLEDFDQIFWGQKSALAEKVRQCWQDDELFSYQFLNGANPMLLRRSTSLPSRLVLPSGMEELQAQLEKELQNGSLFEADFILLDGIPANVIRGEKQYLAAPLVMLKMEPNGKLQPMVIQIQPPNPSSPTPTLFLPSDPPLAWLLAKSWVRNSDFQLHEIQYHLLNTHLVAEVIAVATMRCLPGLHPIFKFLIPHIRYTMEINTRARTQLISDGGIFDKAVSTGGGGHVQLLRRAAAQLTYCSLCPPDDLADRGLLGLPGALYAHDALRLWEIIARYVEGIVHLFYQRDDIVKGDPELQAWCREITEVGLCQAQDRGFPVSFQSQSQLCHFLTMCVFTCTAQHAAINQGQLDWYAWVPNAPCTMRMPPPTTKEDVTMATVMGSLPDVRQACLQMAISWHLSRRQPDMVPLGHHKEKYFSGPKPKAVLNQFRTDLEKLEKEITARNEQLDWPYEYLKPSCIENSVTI
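Purified human 12hLO (150 nM final) in 25 mM Hepes, 0.01% Triton X-100, pH 7.0 was preincubated 15 min at room temperature with compound. Then 40 uM arachidonic acid was added, 30 min. Hydroperoxide was read by Fe-XO absorbance ratio 573/405 nm.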
Nrf2 inh: blocks Nrf2 signaling; Potency, µM (highest dose often 46 µM), inactives show top-dose activity change, negative = inhibition, hits mostly inhibitors; hit rate 2.1% among 360,000; A549 ARE-Fluc reporter, luciferase luminescence, 18-24 h; further: potency means the concentration at half of the fitted maximal effect; on the % scale 0 is the no-effect control and ±100 the full control effect; nearly all actives have a fitted effect of over 60% in size
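Quantitative HTS in A549 cells stably bearing an antioxidant response element-firefly luciferase construct. Inhibition of Nrf2-driven transcription was scored by luminescence after 18-24 h of compound exposure at 37 °C.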
Nrf2 ARE act: activators of Nrf2 (ARE) signaling | AREc32 ARE-luciferase reporter (MCF7-derived line), luminescence, 24 h | Potency, µM (highest dose often 46.1 µM), inactives show top-dose activation, actives largely listed as activators | hit rate 0.31% among 410,000; further: potency means the concentration at half of the fitted maximal effect; % of control where 0% means no effect; nearly all actives have a fitted effect of over 65% in size
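For detection, Steady-Glo was added and plates sat 30 min at RT; before that, AREc32_Fluc cells grown overnight in OPTI-MEM/5% FBS had been treated with 23 nL compound for 24 hr at 37 deg C.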
IDH1 R132H inh: inhibitors of human mutant IDH1 R132H. O75874. IDH1-R132H enzyme, NADPH consumption, diaphorase/resazurin fluorescence. Potency, µM (doses to about 76.6 µM), for inactives: at the top dose activity change, negative = inhibition, actives largely listed as inhibitors. hit rate 0.093% among 390,000. AID 602179; further: potency means the concentration at half of the fitted maximal effect; on the % scale 0 is the no-effect control and ±100 the full control effect; nearly all actives have a fitted effect of over 65% in size
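IDH1-R132H (0.5 ug/mL dispensed) in pH 7.5 Tris buffer was preincubated 30 min with compound, then given a substrate mix of 0.016 mM NADPH and 2 mM alpha-KG for 80 min at room temperature; remaining NADPH was read by diaphorase/resazurin fluorescence.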
FLuc counter 3: counter-screen for Nrf2 inhibitors: firefly luciferase enzyme inhibition; shares compounds with Nrf2 inh; purified firefly luciferase, luminescence inhibition; Potency, µM (top dose mostly 57.5 µM), for inactives: top-dose activity change, negative = inhibition, usual class: inhibitors; hit rate 4% among 1,400; AID 720522; further: potency means the concentration at half of the fitted maximal effect; on the % scale 0 is the no-effect control and ±100 the full control effect; nearly all actives have a fitted effect of over 65% in size
A549 tox-2: A549 cytotoxicity, Nrf2 inhibitor counterscreen; shares compounds with Nrf2 inh; A549 ARE-Fluc cells, cytotoxicity counterscreen; hit rate 2% among 1,400; Potency, µM (doses to about 46.1 µM), for inactives: at the top dose activity change, negative = cytotoxicity, hits mostly inhibitors; AID 720523;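 further: potency means the concentration at half of the fitted maximal effect; cells exposed to compounds for 18 to 24 hours; on the % scale 0 is the no-effect control and ±100 the full control effect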
Nrf2 ARE inh: Nrf2 inhibition confirmed, A549 ARE-luciferase; shares compounds with Nrf2 inh; A549 ARE-firefly luciferase reporter, luminescence; Potency, µM (doses to about 46.1 µM), without a hit: at the highest dose activity change, negative = inhibition, most hits filed as inhibitors; hit rate 74% among 1,400; further: potency means the concentration at half of the fitted maximal effect; on the % scale 0 is the no-effect control and ±100 the full control effect; nearly all actives have a fitted effect of over 65% in size
* hit, by the source's call; ? = inconclusive; · = no result given; [ ] = dose if it differs, or a comment. Unless noted, the call rests on the fitted dose curve; in most records, active means well fitted curve in the direction sought with a large enough effect; inconclusive means small, poorly fitted or top-dose-only effect, or another doubt; inactive means no such curve, though single readings can be large; an effect the other way counts as inactive or inconclusive.

SMILES	LDHA inh	A549 tox-1	12-LOX inh	Nrf2 inh	Nrf2 ARE act	IDH1 R132H inh	others
COc1cc(F)ccc1-c1cc(C(=O)NCc2cnn(C)c2)c2c(c1)N(C)CCO2	·	·	-1%[176 µM]	·	·	·
CCN1/C(=C/c2sc(-c3ccccc3C)c[n+]2C)Sc2ccccc21	-12	?	?	0.37µM*	9%	7%	FLuc counter 3=-1%;A549 tox-2=?;Nrf2 ARE inh=1.8µM*
Cc1cc(C(=O)CN2C(=O)c3ccccc3S2(=O)=O)c(C)n1CC1CCCO1 (centres undefined)	-7	3%	-21%	0.92µM*	-2%	1%	FLuc counter 3=1.3µM*;A549 tox-2=-1%;Nrf2 ARE inh=1.2µM*
CCOC(=O)c1cccc(NC(=O)C(CC)n2cnc3ccccc3c2=O)c1 (centres undefined)	2	·	-12%	·	·	·
CC(C)(C)c1cc(C(=O)Nc2cccnc2)cc(C(=O)Nc2cccnc2)c1	0	-20%	0%	9.2µM*	0%	4%	FLuc counter 3=-5%;A549 tox-2=-5%;Nrf2 ARE inh=?
COc1cc(OC)c(/C=C/c2ccc3ccccc3[n+]2C)c(OC)c1	-7	·	·	·	·	·	FLuc counter 3=1%;A549 tox-2=?;Nrf2 ARE inh=1.6µM*
CC1(c2ccc3ccccc3c2)NC(=O)N(CC(=O)N2CCN(Cc3ccc(C#N)cc3)CC2)C1=O (centres undefined)	5	-14%	·	0.41µM*	2%	0%	FLuc counter 3=0%;A549 tox-2=2%;Nrf2 ARE inh=0.82µM*
COc1ccc(CCNc2ccc(N3C(=O)CC(C)C3=O)cc2[N+](=O)[O-])cc1 (centres undefined)	0	-15%	0%	0%	0%	6%
O=C(Nc1ccc(-c2csc(Nc3ccccc3)n2)cc1)c1cccc(C(F)(F)F)c1	-9	-6%	-9%	9.2µM*	9%	-3%	FLuc counter 3=-15%;A549 tox-2=-25%;Nrf2 ARE inh=15µM*
COc1cc(C2CC(=O)c3c([nH]c(C(=O)OCc4ccc(C)cc4)c3C)C2)cc(OC)c1OC (centres undefined)	-3	-9%	-1%	2.3µM*	4%	0%	FLuc counter 3=0%;A549 tox-2=-3%;Nrf2 ARE inh=4.6µM*
COc1cc(OC)cc(C(=O)N[C@H](C(=O)Nc2nc(-c3cc(OC)ccc3OC)cs2)C(C)C)c1	-5	-1%	-1%	?	3%	-4%
CN(C)c1ccc(/C=C/c2ccc3c4ccccc4ccc3[n+]2-c2ccccc2)cc1	5	10µM*	?	3.7µM*	-3%	29µM*	FLuc counter 3=?;A549 tox-2=7.3µM*;Nrf2 ARE inh=2.9µM*
COc1ccc(NC(=O)CCn2nc(-c3cccs3)oc2=O)c(OC)c1	-3	·	24%	·	·	·
Oc1c(C(Nc2nccs2)c2ccc(C(F)(F)F)cc2)ccc2cccnc12 (centres undefined)	4	-10%	-19%	4.6µM*	0%	6%	FLuc counter 3=-11%;A549 tox-2=-23%;Nrf2 ARE inh=5.8µM*
CN(C)c1ccc(/C=C/c2cc3ccccc3c[n+]2C)cc1	·	·	·	·	·	·	FLuc counter 3=-22%;A549 tox-2=?;Nrf2 ARE inh=6.5µM*
CC(C)(C)c1ccc(-c2noc(CCC(=O)Nc3cccc(Cl)c3)n2)cc1	1	1%	-2%	0.15µM*	-3%	-9%	FLuc counter 3=?;A549 tox-2=1%
O=C(Nc1cccc(Br)c1)c1ccc2c(c1)CCC2	4	·	-1%	·	·	·
COc1cc(C2c3c(-c4ccccc4)n[nH]c3C(=O)N2c2ccc(C(=O)O)cc2)ccc1O (centres undefined)	-6	-10%	·	-8%	-1%	7%
Cc1csc(NC(=O)c2cccnc2Oc2ccc(F)cc2Br)n1	-3	·	21%	·	·	·
COc1ccc(/C=C(/CC(=O)O)c2nc3ccccc3o2)cc1OC	14	·	1%	·	·	·
CCC1=C(C(=O)OC)C(c2ccccc2C)N2C(CC(=O)NC3CC3)=CSC2=N1 (centres undefined)	·	·	58%	·	·	·
Cc1ccccc1SCC(=O)NCc1ccccc1Cn1cccn1	0	·	-14%	·	·	·
FC(F)(F)c1cccc(N2CCN(c3ncnc4c3nc3n4CCCC3)CC2)c1	-1	0%	-10%	1.6µM*	-3%	11%	FLuc counter 3=2%;A549 tox-2=-11%;Nrf2 ARE inh=2.1µM*
Cc1cc(C)cc(C(=O)NCCc2cccnc2)c1	5	·	25%	·	·	·
CCNC(=O)NC(=O)C(C)Sc1cccc2cccnc12 (centres undefined)	-3	·	-28%	·	·	·
SMILES	LDHA inh	A549 tox-1	12-LOX inh	Nrf2 inh	Nrf2 ARE act	IDH1 R132H inh	others
CCN(CC)S(=O)(=O)c1ccc(NC(=O)c2ccc(CN3CCOCC3)cc2)cc1	4	-4%	0%	3.7µM*	0%	0%	FLuc counter 3=1%;A549 tox-2=-7%;Nrf2 ARE inh=3.7µM*
COc1ccc(C(NC(=O)c2oc3ccc(F)cc3c2C)c2nccn2C)cc1 (centres undefined)	8	·	-4%	·	·	·
c1csc(-c2nc3ccccn3c2NC2CCCCC2)c1	-4	-11%	-19%	?	?	14%
CCOc1cc(S(=O)(=O)NCc2ccncc2)ccc1Cl	-9	-11%	-13%	1µM*	0%[9.22 µM]	-10%	FLuc counter 3=-1%;A549 tox-2=-1%;Nrf2 ARE inh=1.3µM*
CCOC(=O)c1ccc(N2CCN(C(C)=O)CC2)c(NC(=O)c2ccc(CC)cc2)c1	-1	·	?	·	·	·
O=S(=O)(N/N=C1/CC(c2ccccc2)Oc2ccccc21)c1ccc(Br)cc1 (centres undefined)	-2	?	-10%	8.2µM*	8%	1%	FLuc counter 3=?;A549 tox-2=-7%
CCCn1c(N)c(N2CCOCC2)c(=O)n(CC(=O)NCc2ccc(F)cc2)c1=O	2	·	-9%	·	·	·
c1cncc(-c2nc(Sc3ccc4c(c3)OCCCO4)c3ccccc3n2)c1	12	·	?	·	·	·
O=C(O)c1ccc(Cl)c(S(=O)(=O)N(Cc2ccccc2)c2ccccc2)c1	-3	1%	-8%	11%	0%	?
Fc1ccc(OCc2nnc(-c3ccc(Br)cc3)o2)cc1	8	·	16%	·	·	·
Cc1cc(O)c2c(c1O)C(=O)[C@]13C(=C2O)C(=O)[C@@H]2[C@@H](O)[C@H]1[C@@H]1[C@H](O)[C@H]3C(=O)C3=C(O)c4c(O)cc(C)c(O)c4C(=O)[C@]312	11	?	?	0.37µM*	5%	-13%	FLuc counter 3=?;A549 tox-2=?;Nrf2 ARE inh=1.2µM*
CC1CCCCC1NS(=O)(=O)c1ccc(S(=O)(=O)NCc2ccncc2)cc1 (centres undefined)	0	-14%	·	2.3µM*	-1%	0%	FLuc counter 3=1%;A549 tox-2=-11%;Nrf2 ARE inh=3.7µM*
COc1ccc(OC)c(-c2nnc3n2N=C(c2ccc(OC)c(OC)c2)CS3)c1	0	-5%	-8%	?	3%	·
COc1ccc(/C=C/c2nn3c(-c4ccc(Cl)cc4)nnc3s2)cc1	12	·	-11%	·	·	·

Assay outcomes as filed in PubChem BioAssay.
